# In PubChem BioAssay (Tox21):
# Values without a mark were called inactive. Records with an inconclusive call do not appear. Entries that show only a call come without a potency. Calls of active or inactive are those of the source. The call rests on the fitted dose curve.
# Molecular target: Acetylcholinesterase (Homo sapiens) (UniProt P22303)
# Test: Acetylcholinesterase (AChE) small molecule antagonists: enzyme-based qHTS assay (AID 1347397); further: nearly all actives have a fitted effect of over 55% in size
# Settings: Potency: AChE enzyme activity inhibition; outcome: AChE enzyme activity inhibition; series mostly up to 115 µM
# Summary of the method: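 Tox21 library chemicals are tested in qHTS format against recombinant human AChE. The enzyme, dispensed at 50 mU/mL, sits with compound for 30 min at room temperature. A DTNB–acetylthiocholine cocktail follows, and colour is read after 10 min.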
# Sequence of Acetylcholinesterase (Homo sapiens) (P22303 whole entry, looked up): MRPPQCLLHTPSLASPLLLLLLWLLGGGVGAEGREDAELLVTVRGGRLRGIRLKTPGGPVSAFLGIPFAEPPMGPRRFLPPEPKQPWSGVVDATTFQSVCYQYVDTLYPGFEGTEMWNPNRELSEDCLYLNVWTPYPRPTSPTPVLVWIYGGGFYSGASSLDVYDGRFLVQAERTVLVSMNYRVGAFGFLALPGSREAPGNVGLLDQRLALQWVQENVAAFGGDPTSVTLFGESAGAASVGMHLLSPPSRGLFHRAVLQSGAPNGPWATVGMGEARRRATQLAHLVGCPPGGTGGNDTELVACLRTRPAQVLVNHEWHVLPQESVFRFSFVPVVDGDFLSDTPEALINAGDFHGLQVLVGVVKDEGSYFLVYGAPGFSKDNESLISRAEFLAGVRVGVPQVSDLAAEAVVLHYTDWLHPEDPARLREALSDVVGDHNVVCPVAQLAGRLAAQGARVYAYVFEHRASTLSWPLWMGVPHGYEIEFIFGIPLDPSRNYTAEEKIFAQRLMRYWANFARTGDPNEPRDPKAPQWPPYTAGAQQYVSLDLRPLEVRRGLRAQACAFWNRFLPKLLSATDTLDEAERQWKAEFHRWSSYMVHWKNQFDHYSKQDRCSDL
SMILES,Potency,"activity change, negative = inhibition"
COC(=O)c1cc(Cl)ccc1NS(=O)(=O)C(F)(F)F,inactive,
CC(C)=CCC[C@](C)(O)[C@@H]1CC=C(C)CC1,inactive,
COc1ccccc1N1CCN(CCCCNC(=O)c2ccc(-c3ccc(C(C)=O)cc3)cc2)CC1,inactive,
C=CCNCC=C,inactive,
CCCC(=O)Nc1ccc(O)c(C(C)=O)c1,inactive,
CN(C)CCCN(C)C,,0.096% [at 10.5 µM]
O=C1c2ccccc2C(=O)C1c1nc2ccccc2c(Br)c1O,inactive,
O=C1CCCCCCCCCCCCCC1,inactive,
Cc1ccc(S(=O)(=O)NCl)cc1,inactive,
CCCCCCCCCCCCCCCCCCOCCO,,1.34% [at 23.6 µM]
C[C@]12CCC(=O)C=C1CC[C@@H]1[C@@H]2[C@@H](O)C[C@@]2(C)[C@H]1CC[C@]2(O)C(=O)COC(=O)CCC(=O)O,inactive,
CNC1(C)C2CCC(C2)C1(C)C (stereo not given),inactive,
C[Si]1(C)O[Si](C)(C)O[Si](C)(C)O[Si](C)(C)O[Si](C)(C)O1,inactive,
O=C(O)CNC(=O)c1ccccc1,inactive,
O=C(O)C(=O)O,inactive,
Cc1ncc(COP(=O)(O)O)c(C=O)c1O,inactive,
CCOc1c(N2CCOCC2)cnn(C)c1=O,inactive,
CC(=O)CCC(=O)O,inactive,
C[C@H]1COc2c(C3(N)CC3)c(F)cc3c(=O)c(C(=O)O)cn1c23,inactive,
CC1=CC[C@@H]2C[C@H]1C2(C)C,,0.56% [at 23.6 µM]

SMILES,Potency,"activity change, negative = inhibition"
Nc1cc([N+](=O)[O-])ccc1Cl,inactive,
CN1CCC(OC(c2ccccc2)c2ccccc2)CC1,inactive,
CC(=O)OC[C@H]1O[C@@H](OC(C)=O)[C@H](OC(C)=O)[C@@H]1OC(C)=O,inactive,
CCO[Si](CC(C)C)(OCC)OCC,inactive,
CCCNC(C)(C)COC(=O)c1ccccc1,inactive,
Cc1nnc(C(=O)NC(C)(C)c2nc(C(=O)NCc3ccc(F)cc3)c(O)c(=O)n2C)o1,inactive,
Cc1ccc(NC=O)c(C)c1,inactive,
Nc1nc(F)nc2c1ncn2[C@@H]1O[C@H](CO)[C@@H](O)[C@@H]1O,inactive,
Cc1cccc(C(=O)O)c1O,inactive,
CCCCCCOCCO,inactive,
O=C(O)CN(CC(=O)O)CC(=O)O,inactive,
CC1=C(C(=O)O)N2C(=O)[C@@H](NC(=O)[C@H](N)C3=CCC=CC3)[C@H]2SC1,inactive,
Nc1ccc(N)c2c1C(=O)c1ccccc1C2=O,inactive,
Cc1cc(O)c(Cl)cc1C,inactive,
COCC(=O)Nc1c(I)c(C(=O)NCC(O)CO)c(I)c(C(=O)N(C)CC(O)CO)c1I (stereo not given),inactive,
CCCCCC[C@@H](O)C/C=C\CCCCCCCC(=O)OC,inactive,
CC1=C(/C=C/C(C)=C/C=C/C(C)=C/C(=O)Nc2ccc(O)cc2)C(C)(C)CCC1,inactive,
CCN(CC)CCNC(=O)c1cc(S(C)(=O)=O)ccc1OC,inactive,
CCCCCCOC(C)=O,inactive,
O=c1cc[nH]c(=S)[nH]1,inactive,

# Molecular target: Acetylcholinesterase (Homo sapiens) (UniProt P22303)
# Test: Acetylcholinesterase (AChE) small molecule antagonists: fluorescence cell-based qHTS assay (AID 1347398); further: nearly all actives have a fitted effect of over 50% in size; further: potency means the concentration at half of the fitted maximal effect
# Settings: SH-SY5Y cells; Potency: AChE activity; outcome: AChE activity; series mostly up to 115 µM
# Summary of the method: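 Cellular AChE inhibition: SH-SY5Y cells treated with test chemical for 30 min at 37 C, then acetylthiocholine hydrolysis followed over 40 min at room temperature via thiocholine-reactive Thiolite Green fluorescence (490/520 nm).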
SMILES,Potency,"activity change, negative = inhibition"
COC(=O)c1cc(Cl)ccc1NS(=O)(=O)C(F)(F)F,inactive,
CC(C)=CCC[C@](C)(O)[C@@H]1CC=C(C)CC1,inactive,
COc1ccccc1N1CCN(CCCCNC(=O)c2ccc(-c3ccc(C(C)=O)cc3)cc2)CC1,inactive,
C=CCNCC=C,inactive,
CCCC(=O)Nc1ccc(O)c(C(C)=O)c1,inactive,
CN(C)CCCN(C)C,,0.828% [at 10.5 µM]
O=C1c2ccccc2C(=O)C1c1nc2ccccc2c(Br)c1O,inactive,
O=C1CCCCCCCCCCCCCC1,inactive,
Cc1ccc(S(=O)(=O)NCl)cc1,inactive,
CCCCCCCCCCCCCCCCCCOCCO,,-1.79% [at 23.8 µM]
C[C@]12CCC(=O)C=C1CC[C@@H]1[C@@H]2[C@@H](O)C[C@@]2(C)[C@H]1CC[C@]2(O)C(=O)COC(=O)CCC(=O)O,inactive,
CNC1(C)C2CCC(C2)C1(C)C (stereo not given),inactive,
C[Si]1(C)O[Si](C)(C)O[Si](C)(C)O[Si](C)(C)O[Si](C)(C)O1,inactive,
O=C(O)CNC(=O)c1ccccc1,inactive,
O=C(O)C(=O)O,inactive,
Cc1ncc(COP(=O)(O)O)c(C=O)c1O,inactive,
CCOc1c(N2CCOCC2)cnn(C)c1=O,inactive,
CC(=O)CCC(=O)O,inactive,
C[C@H]1COc2c(C3(N)CC3)c(F)cc3c(=O)c(C(=O)O)cn1c23,inactive,
CC1=CC[C@@H]2C[C@H]1C2(C)C,,0.301% [at 23.8 µM]

SMILES,Potency,"activity change, negative = inhibition"
Nc1cc([N+](=O)[O-])ccc1Cl,inactive,
CN1CCC(OC(c2ccccc2)c2ccccc2)CC1,inactive,
CC(=O)OC[C@H]1O[C@@H](OC(C)=O)[C@H](OC(C)=O)[C@@H]1OC(C)=O,inactive,
CCO[Si](CC(C)C)(OCC)OCC,inactive,
CCCNC(C)(C)COC(=O)c1ccccc1,inactive,
Cc1nnc(C(=O)NC(C)(C)c2nc(C(=O)NCc3ccc(F)cc3)c(O)c(=O)n2C)o1,inactive,
Cc1ccc(NC=O)c(C)c1,inactive,
Nc1nc(F)nc2c1ncn2[C@@H]1O[C@H](CO)[C@@H](O)[C@@H]1O,inactive,
Cc1cccc(C(=O)O)c1O,inactive,
CCCCCCOCCO,inactive,
O=C(O)CN(CC(=O)O)CC(=O)O,inactive,
CC1=C(C(=O)O)N2C(=O)[C@@H](NC(=O)[C@H](N)C3=CCC=CC3)[C@H]2SC1,inactive,
Nc1ccc(N)c2c1C(=O)c1ccccc1C2=O,inactive,
Cc1cc(O)c(Cl)cc1C,inactive,
COCC(=O)Nc1c(I)c(C(=O)NCC(O)CO)c(I)c(C(=O)N(C)CC(O)CO)c1I (stereo not given),inactive,
CCCCCC[C@@H](O)C/C=C\CCCCCCCC(=O)OC,inactive,
CC1=C(/C=C/C(C)=C/C=C/C(C)=C/C(=O)Nc2ccc(O)cc2)C(C)(C)CCC1,13.8 µM (active),
CCN(CC)CCNC(=O)c1cc(S(C)(=O)=O)ccc1OC,inactive,
CCCCCCOC(C)=O,inactive,
O=c1cc[nH]c(=S)[nH]1,inactive,
